Calls of active or inactive are those of the source.

Test system in one test: not listed separately
In words: blood-stage malaria parasite viability loss – strain 3D7, DAPI fluorescence, 100 nL, primary screen (AID 1184).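 Also: parasites grown inside human red blood cells in medium with human serum.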 To be noted: P. falciparum 3D7 growth, 3 d, higher = more signal.
Molecule `O=C1C=C[C@@H](O)[C@@H]2[C@@H]3C(=O)N(C[C@@H]4CCCO4)C(=O)[C@@H]3CC[C@@H]12` gave a z-score of 0.0136.

Take `CCOC(=O)CCN1C(=O)[C@H]2[C@H]3[C@H](O)[C@H](O)CC(=NOCC(C)C)[C@H]3CC[C@H]2C1=O`: the z-score is 1.2.

Take `CC(=O)OC[C@H]1O[C@H](CCON=C2[C@H]3CCn4c(=O)n(-c5ccccc5)c(=O)n4[C@H]3[C@H](O)[C@@H]3O[C@H]23)C=C[C@@H]1OC(C)=O`: the z-score was -0.374.

Turning to `COc1cc(O)c(C(=O)C=Cc2ccc3c(c2)OCO3)c(OC)c1`, the z-score is -0.973.

The molecule `CCOC(=O)CCN1C(=O)[C@H]2[C@H]3[C@H](O)[C@H](O)CC(=NNC(=O)OCc4ccccc4)[C@@H]3CC[C@H]2C1=O` had a z-score of -0.597.

Molecule `CC(=O)O[C@H]1C2=CO[C@H](C)[C@H]3[C@H]4C5=C([C@H](O)[C@H]6O[C@H]6C5=O)[C@H](OC4C)[C@@]23C(=O)[C@@H]2O[C@@H]21` (some centres not stated) yielded a z-score of -1.24.

Molecule `C#CCCCON=C1C[C@@H](O)[C@@H](O)[C@@H]2[C@@H]3C(=O)N(C(C)(C)C)C(=O)[C@@H]3CC[C@H]12` yielded a z-score of -0.381.

`COc1cccc([C@H]2Oc3ccc(OC)cc3C(=NO[C@@H]3O[C@H](COC(C)=O)[C@@H](OC(C)=O)[C@H](OC(C)=O)[C@H]3OC(C)=O)[C@@H]2O)c1` had a z-score of 0.956.

In turn, `CC(C)CON=C1C[C@@H](O)[C@@H](O)[C@@H]2[C@@H]3C(=O)N(C4CCCCC4)C(=O)[C@@H]3CC[C@@H]12` had a z-score of -0.398.

`C=C(C)C(=O)OCC1CN2[C@@H](CC[C@@H](C)[C@@H]2c2ccc(Br)cc2)C(=O)O1` (some centres not stated) had a z-score of -0.19.

`CCOC(=O)[C@H](Cc1ccccc1)NC(=O)CCC1CC(OC(=O)NCc2cccc3ccccc23)CC2(CCCC(COC(=O)NCc3cccc(C(F)(F)F)c3)O2)O1` (some centres not stated): the z-score is -1.39.

Consider `COc1cccc([C@H]2Oc3ccc(OC)cc3C(=NO[C@H](C)c3cn([C@H](CO)Cc4ccccc4)nn3)[C@@H]2O)c1`, for which the z-score amounted to 0.24.

With `C[C@@H](c1ccccc1)N1C(=O)[C@H]2[C@H]3[C@H](O)[C@H](O)CC(=NOCc4ccccc4)[C@H]3CC[C@H]2C1=O`, the z-score worked out at 0.754.

`C=CC[C@@H]1C=C[C@H](ON=C[C@@H](C)[C@H](OCc2ccccc2)C(C)C)[C@@H](CO)O1`: the z-score turned out to be 0.395.

`COc1ccc(O[C@H]2C=C[C@@H](c3ccccc3)O[C@@H]2CON=C(C)C)cc1`: the z-score stood at 0.894.

For the molecule `C=Cc1ccc([C@H]2N[C@H](C(=O)O)CC[C@@H]2C)cc1`, the z-score came to 2.18.

`CC(C)CON=C1C[C@@H](O)[C@@H](O)[C@@H]2[C@@H]3C(=O)N(c4ccc(F)cc4F)C(=O)[C@@H]3CC[C@H]12`: the z-score came out at 0.0017.

With `CO[C@@H]1COC(=O)[C@@H](C)NC(=O)CC=C[C@@H](C)[C@H](NS(=O)(=O)c2ccc(C)cc2)COC(=O)[C@H](C)NC(=O)CC=C[C@H]1C`, the z-score stood at 0.327.

As to `CSCC[C@@H]1NC(=O)CC=C[C@@H](C)COC(=O)[C@@H](C)COC1=O`, the z-score is -0.866.

`CON=C[C@@H](C)[C@H](OCc1ccccc1)C(C)C` had a z-score of -1.11.

For the molecule `CCOC(=O)[C@H](Cc1ccccc1)NC(=O)CCC1CC(OC(=O)NCCc2ccc(F)cc2)CC2(CCCC(COC(=O)NCC3CCCCC3)O2)O1` (some centres not stated), the z-score was -1.82.

`O=C1C=C[C@@H](O)[C@@H]2[C@@H]3C(=O)N(c4ccc(F)cc4F)C(=O)[C@@H]3CC[C@@H]12` returned a z-score of 0.262.

As to `CCN1C(=O)[C@H]2[C@H]3[C@H](O)[C@H](O)CC(=NOCC(C)C)[C@@H]3CC[C@H]2C1=O`, the z-score is -0.108.

For `CCOC(=O)[C@H](CC(C)C)NC(=O)CCC1CC(OC(=O)NCc2ccc3c(c2)OCO3)CC2(CCCC(COC(=O)NCC3CCCCC3)O2)O1` (some centres not stated), the z-score is -1.77.

Take `CCCCc1nc2c(c3c1C[C@H](C)OC3)CN(CCOc1ccccc1)CC2`: the z-score was 0.964.

As to `COC(=O)C=CCCc1coc(C=CCNC(=O)OC)n1`, the z-score was -0.92.

Molecule `CCOC(=O)[C@H](Cc1ccccc1)NC(=O)CCC1CC(OC(=O)NCc2cccc3ccccc23)CC2(CCCC(COC(=O)NCC(c3ccccc3)c3ccccc3)O2)O1` (some centres not stated) gave a z-score of -1.83.

In turn, `O=C1[C@H]2[C@H]3[C@H](O)[C@H](O)CC(=NOCc4ccccc4)[C@H]3CC[C@H]2C(=O)N1Cc1ccc2c(c1)OCO2` showed a z-score of -0.437.

As to `CCCCC#C[C@@H]1C=C[C@H](Oc2ccc(C(=O)OC)cc2)[C@@H](COC(=O)OCC)O1`, the z-score was -0.332.

In the case of `CON=CC[C@@H]1C=C[C@H](OC(C)=O)[C@@H](COC(C)=O)O1`, the z-score turned out to be 1.2.

Another test deals with Homeobox protein Hox-A13 (Mus musculus) (UniProt Q62424). As to the kind of experiment: disruptors of Hoxa13 oligonucleotide interaction – biochemical, fluorescence polarization, labeled oligonucleotide, primary screen (AID 1185). To be noted: Hoxa13:DNA binding, 15 min, higher = more signal, called active from +8 up or from −8 down. On the technique in general: In fluorescence polarisation assays a small probe gives low polarisation when free and higher when bound to something large.
Sequence of Homeobox protein Hox-A13 (Mus musculus) (Q62424 whole entry, looked up): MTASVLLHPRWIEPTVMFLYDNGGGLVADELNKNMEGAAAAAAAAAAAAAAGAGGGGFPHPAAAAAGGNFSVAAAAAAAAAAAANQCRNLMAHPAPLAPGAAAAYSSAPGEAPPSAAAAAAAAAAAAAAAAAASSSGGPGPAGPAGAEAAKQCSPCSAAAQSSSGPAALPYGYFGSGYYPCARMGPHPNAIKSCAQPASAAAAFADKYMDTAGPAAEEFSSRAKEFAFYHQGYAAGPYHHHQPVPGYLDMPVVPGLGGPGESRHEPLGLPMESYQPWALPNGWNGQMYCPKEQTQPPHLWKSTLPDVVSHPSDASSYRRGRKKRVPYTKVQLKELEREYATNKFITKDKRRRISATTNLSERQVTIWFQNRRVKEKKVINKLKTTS
Consider `Cc1cc2c(c(=O)o1)[C@@H](O)[C@H]1O[C@H]1C2=O`, for which the z-score was -1.3 (inactive).

For the molecule `CC(C)CON=C1[C@H]2CCn3c(=O)n(Cc4cc5c(cc4Cl)OCO5)c(=O)n3[C@H]2[C@H](O)[C@@H]2O[C@H]12`, the z-score is 1.8 (inactive).

As for `CC(C)=NO[C@H](C)c1cn([C@H](CO)Cc2ccccc2)nn1`, the z-score was 0.584 (inactive).

Regarding `Cc1ccc(S(=O)(=O)n2c3ccccc3c3nnc(C(=O)c4ccccc4)nc32)cc1`, the z-score was -3.73 (inactive).

Regarding `Cc1ccc(S(=O)(=O)NC(CCc2ccccc2)CC(=O)C(C)(C)C)cc1` (configuration not stated), the z-score was -3.68 (inactive).

Consider `COC(=O)CC=C[C@@H](C)[C@@H](C=NO[C@@H](C)c1cc(-c2c(C)cc(C)cc2C)no1)NS(=O)(=O)c1ccc(C)cc1`, for which the z-score is -2.92 (inactive).

For `CON=C1[C@H]2CCn3c(=O)n(-c4ccccc4)c(=O)n3[C@H]2[C@H](O)[C@@H]2O[C@H]12`, the z-score is -0.465 (inactive).

Take `O=C1C=C[C@@H](O)[C@@H]2[C@@H]3C(=O)N(C[C@@H]4CCCO4)C(=O)[C@@H]3CC[C@@H]12`: the z-score was 0.112 (inactive).

Turning to `CCOC(=O)CCN1C(=O)[C@H]2[C@H]3[C@H](O)[C@H](O)CC(=NOCC(C)C)[C@H]3CC[C@H]2C1=O`, the z-score is 0.737 (inactive).

In the case of `CC(=O)OC[C@H]1O[C@H](CCON=C2[C@H]3CCn4c(=O)n(-c5ccccc5)c(=O)n4[C@H]3[C@H](O)[C@@H]3O[C@H]23)C=C[C@@H]1OC(C)=O`, the z-score was -1.83 (inactive).

`COc1cc(O)c(C(=O)C=Cc2ccc3c(c2)OCO3)c(OC)c1`: the z-score was -0.978 (inactive).

Take `CCOC(=O)CCN1C(=O)[C@H]2[C@H]3[C@H](O)[C@H](O)CC(=NNC(=O)OCc4ccccc4)[C@@H]3CC[C@H]2C1=O`: the z-score was 0.897 (inactive).

For the molecule `CC(=O)O[C@H]1C2=CO[C@H](C)[C@H]3[C@H]4C5=C([C@H](O)[C@H]6O[C@H]6C5=O)[C@H](OC4C)[C@@]23C(=O)[C@@H]2O[C@@H]21` (some centres not stated), the z-score is -1.02 (inactive).

Turning to `C#CCCCON=C1C[C@@H](O)[C@@H](O)[C@@H]2[C@@H]3C(=O)N(C(C)(C)C)C(=O)[C@@H]3CC[C@H]12`, the z-score is 0.436 (inactive).

Consider `COc1cccc([C@H]2Oc3ccc(OC)cc3C(=NO[C@@H]3O[C@H](COC(C)=O)[C@@H](OC(C)=O)[C@H](OC(C)=O)[C@H]3OC(C)=O)[C@@H]2O)c1`, for which the z-score is -5.19 (inactive).

Regarding `CC(C)CON=C1C[C@@H](O)[C@@H](O)[C@@H]2[C@@H]3C(=O)N(C4CCCCC4)C(=O)[C@@H]3CC[C@@H]12`, the z-score is -4.41 (inactive).

As for `C=C(C)C(=O)OCC1CN2[C@@H](CC[C@@H](C)[C@@H]2c2ccc(Br)cc2)C(=O)O1` (some centres not stated), the z-score was -1.71 (inactive).

For the molecule `CCOC(=O)[C@H](Cc1ccccc1)NC(=O)CCC1CC(OC(=O)NCc2cccc3ccccc23)CC2(CCCC(COC(=O)NCc3cccc(C(F)(F)F)c3)O2)O1` (some centres not stated), the z-score is -4.31 (inactive).

For `COc1cccc([C@H]2Oc3ccc(OC)cc3C(=NO[C@H](C)c3cn([C@H](CO)Cc4ccccc4)nn3)[C@@H]2O)c1`, the z-score is -6.29 (inactive).

Take `C[C@@H](c1ccccc1)N1C(=O)[C@H]2[C@H]3[C@H](O)[C@H](O)CC(=NOCc4ccccc4)[C@H]3CC[C@H]2C1=O`: the z-score is 0.0197 (inactive).

Consider `C=CC[C@@H]1C=C[C@H](ON=C[C@@H](C)[C@H](OCc2ccccc2)C(C)C)[C@@H](CO)O1`, for which the z-score was -4.51 (inactive).

Regarding `COc1ccc(O[C@H]2C=C[C@@H](c3ccccc3)O[C@@H]2CON=C(C)C)cc1`, the z-score was 2.39 (inactive).

Consider `C=Cc1ccc([C@H]2N[C@H](C(=O)O)CC[C@@H]2C)cc1`, for which the z-score was -0.69 (inactive).

For the molecule `CC(C)CON=C1C[C@@H](O)[C@@H](O)[C@@H]2[C@@H]3C(=O)N(c4ccc(F)cc4F)C(=O)[C@@H]3CC[C@H]12`, the z-score was -0.224 (inactive).

For `CO[C@@H]1COC(=O)[C@@H](C)NC(=O)CC=C[C@@H](C)[C@H](NS(=O)(=O)c2ccc(C)cc2)COC(=O)[C@H](C)NC(=O)CC=C[C@H]1C`, the z-score is -0.348 (inactive).

For the molecule `CSCC[C@@H]1NC(=O)CC=C[C@@H](C)COC(=O)[C@@H](C)COC1=O`, the z-score is 0.572 (inactive).

Consider `CON=C[C@@H](C)[C@H](OCc1ccccc1)C(C)C`, for which the z-score was 3.84 (inactive).

Regarding `CCOC(=O)[C@H](Cc1ccccc1)NC(=O)CCC1CC(OC(=O)NCCc2ccc(F)cc2)CC2(CCCC(COC(=O)NCC3CCCCC3)O2)O1` (some centres not stated), the z-score is -2.33 (inactive).

`O=C1C=C[C@@H](O)[C@@H]2[C@@H]3C(=O)N(c4ccc(F)cc4F)C(=O)[C@@H]3CC[C@@H]12`: the z-score was 0.159 (inactive).

Take `CCN1C(=O)[C@H]2[C@H]3[C@H](O)[C@H](O)CC(=NOCC(C)C)[C@@H]3CC[C@H]2C1=O`: the z-score was -1.62 (inactive).

Take `CCOC(=O)[C@H](CC(C)C)NC(=O)CCC1CC(OC(=O)NCc2ccc3c(c2)OCO3)CC2(CCCC(COC(=O)NCC3CCCCC3)O2)O1` (some centres not stated): the z-score is -6.18 (inactive).

As to `CCCCc1nc2c(c3c1C[C@H](C)OC3)CN(CCOc1ccccc1)CC2`, the z-score was -4.81 (inactive).

As to `COC(=O)C=CCCc1coc(C=CCNC(=O)OC)n1`, the z-score was -2.9 (inactive).

As for `CCOC(=O)[C@H](Cc1ccccc1)NC(=O)CCC1CC(OC(=O)NCc2cccc3ccccc23)CC2(CCCC(COC(=O)NCC(c3ccccc3)c3ccccc3)O2)O1` (some centres not stated), the z-score was -4.93 (inactive).

Consider `O=C1[C@H]2[C@H]3[C@H](O)[C@H](O)CC(=NOCc4ccccc4)[C@H]3CC[C@H]2C(=O)N1Cc1ccc2c(c1)OCO2`, for which the z-score was -3.74 (inactive).

With `CCCCC#C[C@@H]1C=C[C@H](Oc2ccc(C(=O)OC)cc2)[C@@H](COC(=O)OCC)O1`, the z-score is -5.73 (inactive).

Turning to `CON=CC[C@@H]1C=C[C@H](OC(C)=O)[C@@H](COC(C)=O)O1`, the z-score is 0.463 (inactive).

Source of the values: PubChem BioAssay.
